Of roughly 7,900 targets only a part is listed; those with a hit were picked by preference. About 0.6% of all pairs of compound and target were hits. Values without a mark were called inactive.
Key:
Experiment in all cases: log2 fold change, soluble protein after heating vs DMSO (PISA); higher = thermal stabilisation; K562 cells, 10 uM, 30 min; active = over 0.2 and 3.5 SD of the protein, either way, in both replicates (recomputed)
[1] = compound: CN1CCN(CCOc2cc(OC3CCOCC3)c3c(Nc4c(Cl)ccc5c4OCO5)ncnc3c2)CC1 [saracatinib]
Summary of the method: (§1)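 Soluble protein was quantified by TMTpro 16plex LC-MS/MS after channel sums were equalised. It was obtained as the supernatant after 21,000xg for 90 min from pooled aliquots of K562 cells (2×10^6 cells/mL, 10 μM compound, 30 min) heated for 3 min across 48°C-58°C and extracted in PBS with 0.5% NP-40 at 4°C. Thermal stability values are relative to control samples and come from duplicates. They are given as log2 fold changes.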

[2] = compound: CN1CCN(c2nc(C3=C(c4c[nH]c5ccccc45)C(=O)NC3=O)c3ccccc3n2)CC1 [sotrastaurin]
Summary of the method: as §1

[3] = compound: CN1CC[C@H](c2c(O)cc(O)c3c(=O)cc(-c4ccccc4Cl)oc23)[C@H](O)C1 [alvocidib]
Summary of the method: as §1

[4] = compound: CN1CCc2c(c3ccccc3n2Cc2ccc(C(=O)NO)cc2)C1 [Tubastatin A]
Summary of the method: as §1

[5] = compound: CNC(=O)C1=CC=CC=C1NC2=NC(=NC=C2Cl)NC3=C(C=C(C=C3)N4CCOCC4)OC
Summary of the method: as §1

[6] = compound: CNC(=O)c1ccc(Nc2ncc(C(F)(F)F)c(NCc3nccnc3N(C)S(C)(=O)=O)n2)cc1 [defactinib]
Summary of the method: as §1

[7] = compound: CNc1nc(-c2ccc3c(N)n[nH]c3c2)cc(N2C[C@@H](C(=O)NC3CCCCC3)CC[C@H]2C)n1
Summary of the method: as §1

[8] = compound: COC(=O)[C@H](CCSC)NC(=O)C1=C(C=C(C=C1)NC[C@H](CS)N)C2=CC=CC=C2
Summary of the method: as §1

[9] = compound: COC1=CC=C(C=C1)CN2C=CC3=C2C=C(C=C3)C(=O)NO
Summary of the method: as §1

[10] = compound: CON(C)C(=O)N1N=C(c2cc(F)ccc2F)S[C@@]1(CCCN)c1ccccc1 [filanesib]
Summary of the method: as §1

[11] = compound: CO[C@H]1C[C@@H]2CC[C@@H](C)[C@@](O)(O2)C(=O)C(=O)N2CCCC[C@H]2C(=O)O[C@H]([C@H](C)C[C@@H]2CC[C@H](n3cnnn3)[C@H](OC)C2)CC(=O)[C@H](C)/C=C(\C)[C@@H](O)[C@@H](OC)C(=O)[C@H](C)C[C@H](C)/C=C/C=C/C=C/1C [zotarolimus]
Summary of the method: as §1

[12] = compound: COc1cc(C(=O)O)ccc1NC(=O)[C@@H]1N[C@@H](CC(C)(C)C)[C@](C#N)(c2ccc(Cl)cc2F)[C@H]1c1cccc(Cl)c1F [idasanutlin]
Summary of the method: as §1

[13] = compound: COc1cc(Nc2ncc3c(n2)-c2ccc(Cl)cc2C(c2c(F)cccc2OC)=NC3)ccc1C(=O)O [alisertib]
Summary of the method: as §1

[14] = compound: COc1cc2nc(-c3cc(F)ccc3O)nc(N[C@@H]3CNC[C@H]3C(C)(C)O)c2cc1OC
Summary of the method: as §1

[15] = compound: COc1cc2ncnc(Nc3ccc(F)c(Cl)c3)c2cc1OCCCN1CCOCC1 [gefitinib]
Summary of the method: as §1

[16] = compound: COc1cccc2cc(-c3nc([C@H]4CC[C@H](C(=O)O)CC4)n4ncnc(N)c34)[nH]c12
Summary of the method: as §1

[17] = compound: CS(=O)(=O)CCNCc1ccc(-c2ccc3ncnc(Nc4ccc(OCc5cccc(F)c5)c(Cl)c4)c3c2)o1 [lapatinib]
Summary of the method: as §1

[18] = compound: CS(=O)(=O)N1CCN(Cc2cc3nc(-c4cccc5[nH]ncc45)nc(N4CCOCC4)c3s2)CC1 [pictilisib]
Summary of the method: as §1

[19] = compound: CNCc1ccc(-c2[nH]c3cc(F)cc4c3c2CCNC4=O)cc1 [rucaparib]
Summary of the method: as §1

[20] = compound: COC(=O)N[C@@H](C)CNc1nccc(-c2cn(C(C)C)nc2-c2cc(Cl)cc(NS(C)(=O)=O)c2F)n1 [encorafenib]
Summary of the method: as §1

Sequence of UniProt P40425 (P40425 whole entry, looked up): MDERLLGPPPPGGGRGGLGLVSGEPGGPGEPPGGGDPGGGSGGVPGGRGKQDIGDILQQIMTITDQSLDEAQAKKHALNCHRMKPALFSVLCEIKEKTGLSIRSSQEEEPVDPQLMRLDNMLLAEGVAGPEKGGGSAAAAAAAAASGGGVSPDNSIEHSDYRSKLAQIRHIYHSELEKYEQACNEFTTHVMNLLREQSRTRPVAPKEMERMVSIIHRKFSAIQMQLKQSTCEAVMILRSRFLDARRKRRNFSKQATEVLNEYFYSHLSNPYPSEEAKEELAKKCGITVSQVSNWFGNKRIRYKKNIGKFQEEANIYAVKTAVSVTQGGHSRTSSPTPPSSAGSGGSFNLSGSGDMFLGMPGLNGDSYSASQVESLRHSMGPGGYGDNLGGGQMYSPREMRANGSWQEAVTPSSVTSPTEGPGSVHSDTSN
Sequence of UniProt P07205 (P07205 whole entry, looked up): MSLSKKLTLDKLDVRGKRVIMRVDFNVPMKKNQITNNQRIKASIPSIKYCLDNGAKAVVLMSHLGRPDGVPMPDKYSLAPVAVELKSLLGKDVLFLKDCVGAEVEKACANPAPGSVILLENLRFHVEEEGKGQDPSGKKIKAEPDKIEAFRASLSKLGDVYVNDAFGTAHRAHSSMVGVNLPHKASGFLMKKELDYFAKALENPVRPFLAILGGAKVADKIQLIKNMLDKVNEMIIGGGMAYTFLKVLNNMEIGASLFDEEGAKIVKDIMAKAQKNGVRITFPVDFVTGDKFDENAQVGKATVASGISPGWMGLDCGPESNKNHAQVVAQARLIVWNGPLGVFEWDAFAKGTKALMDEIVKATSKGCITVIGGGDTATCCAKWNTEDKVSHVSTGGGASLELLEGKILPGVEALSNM
Sequence of UniProt O94806 (O94806 whole entry, looked up): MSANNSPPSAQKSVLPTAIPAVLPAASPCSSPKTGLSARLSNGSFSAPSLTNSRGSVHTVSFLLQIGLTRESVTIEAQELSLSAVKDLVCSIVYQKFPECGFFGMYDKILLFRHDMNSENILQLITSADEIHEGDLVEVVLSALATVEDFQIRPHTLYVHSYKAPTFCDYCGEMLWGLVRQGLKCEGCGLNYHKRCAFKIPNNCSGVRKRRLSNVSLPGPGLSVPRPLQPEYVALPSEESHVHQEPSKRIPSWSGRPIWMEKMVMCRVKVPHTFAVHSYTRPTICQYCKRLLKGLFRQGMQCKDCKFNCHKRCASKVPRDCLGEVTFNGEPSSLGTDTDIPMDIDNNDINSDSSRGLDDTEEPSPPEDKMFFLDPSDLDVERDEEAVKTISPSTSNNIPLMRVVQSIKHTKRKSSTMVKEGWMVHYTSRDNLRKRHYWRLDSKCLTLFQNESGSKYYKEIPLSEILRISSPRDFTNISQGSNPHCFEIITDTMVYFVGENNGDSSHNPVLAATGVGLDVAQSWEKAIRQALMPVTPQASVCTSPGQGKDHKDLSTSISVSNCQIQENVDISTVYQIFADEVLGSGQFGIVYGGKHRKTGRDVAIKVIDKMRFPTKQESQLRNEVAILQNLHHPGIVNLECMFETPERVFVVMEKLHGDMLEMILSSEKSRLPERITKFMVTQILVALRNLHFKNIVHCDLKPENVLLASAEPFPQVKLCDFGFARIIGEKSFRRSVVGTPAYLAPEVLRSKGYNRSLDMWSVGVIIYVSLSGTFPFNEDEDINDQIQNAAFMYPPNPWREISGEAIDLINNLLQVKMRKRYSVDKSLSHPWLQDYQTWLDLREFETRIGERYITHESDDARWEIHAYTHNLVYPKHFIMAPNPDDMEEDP
Sequence of UniProt Q8TCG2 (Q8TCG2 whole entry, looked up): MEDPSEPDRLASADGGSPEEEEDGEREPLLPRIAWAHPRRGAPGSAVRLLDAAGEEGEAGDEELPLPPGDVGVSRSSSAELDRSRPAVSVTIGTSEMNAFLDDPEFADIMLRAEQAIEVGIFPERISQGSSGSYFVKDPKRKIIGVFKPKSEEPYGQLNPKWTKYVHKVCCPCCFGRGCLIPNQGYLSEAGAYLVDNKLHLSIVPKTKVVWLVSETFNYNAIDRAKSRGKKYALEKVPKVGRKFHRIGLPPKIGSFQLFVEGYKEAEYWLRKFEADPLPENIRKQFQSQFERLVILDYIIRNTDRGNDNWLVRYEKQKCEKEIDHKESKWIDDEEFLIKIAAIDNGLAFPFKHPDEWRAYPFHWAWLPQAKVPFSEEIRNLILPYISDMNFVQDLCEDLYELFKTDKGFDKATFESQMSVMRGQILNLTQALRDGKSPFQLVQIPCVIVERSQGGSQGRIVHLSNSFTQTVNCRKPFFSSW
Sequence of UniProt Q9H5K3 (Q9H5K3 whole entry, looked up): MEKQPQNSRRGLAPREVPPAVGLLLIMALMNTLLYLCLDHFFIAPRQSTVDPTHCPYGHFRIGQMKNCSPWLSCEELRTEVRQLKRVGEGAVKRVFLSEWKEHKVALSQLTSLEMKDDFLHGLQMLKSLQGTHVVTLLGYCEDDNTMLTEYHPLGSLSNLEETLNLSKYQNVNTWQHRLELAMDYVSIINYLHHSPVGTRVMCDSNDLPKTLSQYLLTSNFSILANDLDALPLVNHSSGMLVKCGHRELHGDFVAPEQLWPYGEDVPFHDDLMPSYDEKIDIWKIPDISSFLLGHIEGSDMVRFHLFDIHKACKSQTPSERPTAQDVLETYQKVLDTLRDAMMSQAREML
Sequence of UniProt P06737 (P06737 whole entry, looked up): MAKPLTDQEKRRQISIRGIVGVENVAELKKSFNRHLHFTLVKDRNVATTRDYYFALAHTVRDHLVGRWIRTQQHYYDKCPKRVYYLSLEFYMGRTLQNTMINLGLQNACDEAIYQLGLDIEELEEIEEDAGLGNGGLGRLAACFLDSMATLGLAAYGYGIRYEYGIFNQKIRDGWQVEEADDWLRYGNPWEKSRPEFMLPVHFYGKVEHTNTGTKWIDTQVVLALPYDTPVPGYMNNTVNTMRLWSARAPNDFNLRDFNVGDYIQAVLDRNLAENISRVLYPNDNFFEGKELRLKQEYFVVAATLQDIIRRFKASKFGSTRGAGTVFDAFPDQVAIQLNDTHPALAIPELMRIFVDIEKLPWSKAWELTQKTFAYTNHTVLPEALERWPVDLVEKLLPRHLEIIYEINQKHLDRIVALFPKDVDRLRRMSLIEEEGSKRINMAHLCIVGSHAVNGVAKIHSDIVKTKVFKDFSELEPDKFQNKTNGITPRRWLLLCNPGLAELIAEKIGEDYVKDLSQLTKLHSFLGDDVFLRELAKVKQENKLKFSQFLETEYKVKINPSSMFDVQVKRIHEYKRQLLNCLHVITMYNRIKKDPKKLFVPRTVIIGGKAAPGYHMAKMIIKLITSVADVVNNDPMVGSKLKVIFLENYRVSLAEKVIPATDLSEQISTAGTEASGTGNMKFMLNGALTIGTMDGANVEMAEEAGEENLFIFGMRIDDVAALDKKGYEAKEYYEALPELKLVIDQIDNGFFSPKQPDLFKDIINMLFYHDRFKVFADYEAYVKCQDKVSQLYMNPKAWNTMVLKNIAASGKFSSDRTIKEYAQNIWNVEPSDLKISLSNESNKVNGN
Sequence of UniProt P46020 (P46020 whole entry, looked up): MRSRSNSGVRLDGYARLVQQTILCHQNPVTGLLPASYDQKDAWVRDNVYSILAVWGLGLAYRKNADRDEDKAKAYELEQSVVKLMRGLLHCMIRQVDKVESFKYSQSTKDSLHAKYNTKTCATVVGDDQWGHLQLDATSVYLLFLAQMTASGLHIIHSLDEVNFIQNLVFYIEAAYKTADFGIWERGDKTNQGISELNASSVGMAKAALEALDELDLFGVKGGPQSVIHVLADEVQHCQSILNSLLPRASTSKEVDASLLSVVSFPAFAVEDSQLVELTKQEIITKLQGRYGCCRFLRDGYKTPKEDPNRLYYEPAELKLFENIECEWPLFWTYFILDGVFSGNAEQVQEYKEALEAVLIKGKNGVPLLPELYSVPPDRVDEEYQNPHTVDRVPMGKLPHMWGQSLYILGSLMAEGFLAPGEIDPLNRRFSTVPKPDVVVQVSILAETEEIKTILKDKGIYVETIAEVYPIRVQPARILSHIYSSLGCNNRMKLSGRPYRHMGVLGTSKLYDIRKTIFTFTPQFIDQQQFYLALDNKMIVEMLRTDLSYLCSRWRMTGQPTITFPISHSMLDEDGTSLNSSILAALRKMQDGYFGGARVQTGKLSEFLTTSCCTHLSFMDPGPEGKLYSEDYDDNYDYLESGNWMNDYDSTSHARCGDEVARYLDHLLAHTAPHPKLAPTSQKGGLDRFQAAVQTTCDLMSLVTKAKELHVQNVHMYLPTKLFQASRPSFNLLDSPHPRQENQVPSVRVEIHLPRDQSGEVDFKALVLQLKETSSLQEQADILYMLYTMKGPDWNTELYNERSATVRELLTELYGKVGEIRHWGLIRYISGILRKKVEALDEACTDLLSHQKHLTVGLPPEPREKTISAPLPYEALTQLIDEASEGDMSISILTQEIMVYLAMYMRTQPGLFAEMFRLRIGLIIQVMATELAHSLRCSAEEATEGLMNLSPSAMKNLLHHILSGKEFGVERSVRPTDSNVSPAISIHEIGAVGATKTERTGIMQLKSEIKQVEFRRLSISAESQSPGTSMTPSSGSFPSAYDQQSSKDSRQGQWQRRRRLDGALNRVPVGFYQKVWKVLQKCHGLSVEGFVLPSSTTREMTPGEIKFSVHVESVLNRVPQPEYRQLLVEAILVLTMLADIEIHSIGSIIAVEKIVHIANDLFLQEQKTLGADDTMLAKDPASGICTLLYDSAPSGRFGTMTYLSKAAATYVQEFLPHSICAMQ
Sequence of UniProt Q9BRP1 (Q9BRP1 whole entry, looked up): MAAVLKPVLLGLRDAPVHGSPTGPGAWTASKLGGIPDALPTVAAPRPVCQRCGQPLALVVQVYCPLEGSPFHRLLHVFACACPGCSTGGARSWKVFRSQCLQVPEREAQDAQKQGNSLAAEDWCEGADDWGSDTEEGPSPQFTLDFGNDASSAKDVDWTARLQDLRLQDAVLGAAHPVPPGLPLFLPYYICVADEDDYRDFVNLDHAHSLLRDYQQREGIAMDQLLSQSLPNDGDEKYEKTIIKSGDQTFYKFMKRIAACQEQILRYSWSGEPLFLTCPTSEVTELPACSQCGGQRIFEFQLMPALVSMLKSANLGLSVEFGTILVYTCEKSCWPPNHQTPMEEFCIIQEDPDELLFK

Target	log2 fold change [1]	log2 fold change [2]	log2 fold change [3]	log2 fold change [4]	log2 fold change [5]	log2 fold change [6]	log2 fold change [7]	log2 fold change [8]	log2 fold change [9]	log2 fold change [10]	log2 fold change [11]	log2 fold change [12]	log2 fold change [13]	log2 fold change [14]	log2 fold change [15]	log2 fold change [16]	log2 fold change [17]	log2 fold change [18]	log2 fold change [19]	log2 fold change [20]
PBX2 (UniProt P40425)	0.082	-0.023	-0.141	-0.069	-0.022	-0.36	-0.046	-0.044	0.132	-0.055	0.115	0.102	-0.027	-0.114	-0.02	0	0.014	0.01		
PHKA1 (UniProt P46020)	-0.12	0.058	-0.073	-0.256	0.101		0.027		0.046	0.076	-0.024	-0.518 (active)	-0.223	0.265	-0.017	0.034	-0.109	0.049	-0.283	-0.295
PRG4 (UniProt Q92954)	0.008	0.136	0.007	0.004	0.14	0.055	0.031	-0.109	0.17	0.081	-0.955 (active)	0.174	0.01		0.034	0.229		-0.062	-0.072	0.001
PRKD3 (UniProt O94806)	0.023	-0.31	0.066		-0.335	-0.068	0.002	-0.058	-0.062	-0.002	0.084	0.171	-0.039			0.149		0.255		
PYGL (UniProt P06737)	0.063	-0.006	0.097	-0.007	-0.185	-0.039	-0.065	0.008	-0.028	0.043	-0.007	-0.015	-0.03	0.095	-0.013	0.051	-0.075	-0.122	-0.028	0.037
PATL1 (UniProt Q86TB9)	-0.075	-0.16	-0.127	-0.001	-0.135	-0.078	0.025	-0.066	-0.015	-0.009	0.076	0.049	-0.035	-0.135		0.069	0.05	-0.115	0.131	0.155
PELP1 (UniProt Q8IZL8)	-0.002	-0.007	-0.066	-0.021	-0.027	-0.082	-0.069	0.004	-0.096	-0.022	0.012	0.012	-0.045	-0.033	-0.002	0.042	0.031	-0.074	-0.054	-0.012
PEX5 isoform 4 (UniProt P50542)	-0.425	-0.207	-0.088	0.077	0.178	0.006	0.182	-0.097		0.064	-0.048	-0.15								
POLR3D (UniProt P05423)	0.264	-0.029	0.024	1.53	-0.074	-0.027	0.425	-0.08	-0.014	0.041	0.065	0.574 (active)	-0.091	-0.017	0.036	-0.136	-0.001	0.013		
PTPA (UniProt A6PVN8)	0.21	0.003	0.034	0.131	-0.133	-0.045	-0.008	0.039		0.019	-0.143	0.09	-0.383	-0.085	0.021	0.297	0.043	0.035	0.072	0.077
PCID2 (UniProt Q5JVF3)	-0.164	-0.22	0.012	0.006	-0.033	-0.281	0.008	-0.101	-0.136	-0.025	-0.07		0.087	0.009	0.039	-0.023	0.175	0.013	0.051	-0.036
PGK2 (UniProt P07205)	-0.196	0.154	0.017	-0.041		0.037	-0.131	0.038	0.016	-0.003	-0.029	0.001	0.08	0.14	0.068	0.001	-0.093	0.041	-0.248	-0.056
PRKCA (UniProt P17252)	-0.174	-0.502 (active)	-0.017	0.018	0.026	-0.006	0.308	0.005	-0.005	-0.066	0.008	0.01	-0.019	0.057	-0.002	0.017	-0.027	0.055	0.039	-0.038
PRKCE (UniProt Q02156)	-0.02	-0.425 (active)	-0.143	-0.052	0.075	-0.133	0.006	-0.06	-0.024	-0.082	0	-0.085	-0.078	0.012	0.029	-0.104	0.025	0.099	-0.043	0.037
PI4K2B (UniProt Q8TCG2)	-0.067	0.04	-0.05	0.028	-0.016	0.003	-0.096	-0.099	-0.035	-0.059	-0.014	-0.034	-0.059		0.4	-0.054		0.051	0.097	-0.148
POMK (UniProt Q9H5K3)	-0.047	0.007	-0.083	0.021	0.022	0.024	-0.052	-0.056	-0.025	-0.019	-0.101	-0.017	0.077	-0.037	-0.02	0.04	0.067	0.077	0.168	0.089
PDCD2L (UniProt Q9BRP1)	-0.072	-0.148	-0.077	0.048	0	-0.068	-0.031	-0.007	0.085	0.014	-0.033	-0.031	-0.033	0	-0.09	-0.018	-0.048	-0.062	0.038	0.127
